# What was measured:
# Assay in all cases: DAPPL (digital affinity profiling via proximity ligation, sequencing); 10 mM Tris-HCl pH 7.5, 50 mM NaCl, 1 mM DTT, 4% glycerol, room temperature, 30 min; GST-TFs on glutathione beads, 16-mer random dsDNA library, 0.1% formaldehyde crosslink after washing; high values mean tight binding
# Details in all cases: protein: recombinant; tags: N-terminal GST; dsDNA, one strand shown
# FEV = molecular target: T1, FEV (Homo sapiens, UniProt Q99581 1-238)
# T1 sequence: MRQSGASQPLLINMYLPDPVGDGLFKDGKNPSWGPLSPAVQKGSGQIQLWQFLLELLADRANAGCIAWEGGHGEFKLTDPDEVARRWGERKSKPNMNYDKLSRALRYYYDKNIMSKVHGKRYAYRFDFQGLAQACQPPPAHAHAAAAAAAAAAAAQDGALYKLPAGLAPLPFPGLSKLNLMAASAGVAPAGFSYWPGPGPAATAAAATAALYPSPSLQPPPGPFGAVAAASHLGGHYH
# Method in brief: (§1)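 Each value of binding signal is a hexamer's read frequency for a factor divided by the same hexamer's frequency in the tag-only sample. Barcoded, bead-captured GST fusions of human transcription factors made in yeast were pooled with that sample and incubated with 200 nmole of a random double-stranded 16-mer DNA library in Tris/NaCl/DTT/glycerol buffer at room temperature for 30 min. Washing, 0.1% formaldehyde crosslinking, proximity ligation, PCR and Illumina NextSeq500 sequencing followed.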
# ETV5 = ETV5 (Homo sapiens, UniProt P41161 1-510)
# Method in brief: as §1
# SPIC = molecular target: T2, SPIC (Homo sapiens, UniProt Q8N5J4 1-248)
# T2 sequence: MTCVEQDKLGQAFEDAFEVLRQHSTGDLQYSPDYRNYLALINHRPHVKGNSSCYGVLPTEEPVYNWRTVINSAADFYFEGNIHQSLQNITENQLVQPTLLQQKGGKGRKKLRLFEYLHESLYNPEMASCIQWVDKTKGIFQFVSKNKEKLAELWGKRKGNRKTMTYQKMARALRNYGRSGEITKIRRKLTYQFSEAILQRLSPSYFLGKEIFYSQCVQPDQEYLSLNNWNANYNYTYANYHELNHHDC
# Method in brief: as §1
# ELF4 = ELF4 (Homo sapiens, UniProt Q99607 1-663)
# Method in brief: as §1
# ELK4 = molecular target: T3, ELK4 (Homo sapiens, UniProt P28324-2 1-405)
# T3 sequence: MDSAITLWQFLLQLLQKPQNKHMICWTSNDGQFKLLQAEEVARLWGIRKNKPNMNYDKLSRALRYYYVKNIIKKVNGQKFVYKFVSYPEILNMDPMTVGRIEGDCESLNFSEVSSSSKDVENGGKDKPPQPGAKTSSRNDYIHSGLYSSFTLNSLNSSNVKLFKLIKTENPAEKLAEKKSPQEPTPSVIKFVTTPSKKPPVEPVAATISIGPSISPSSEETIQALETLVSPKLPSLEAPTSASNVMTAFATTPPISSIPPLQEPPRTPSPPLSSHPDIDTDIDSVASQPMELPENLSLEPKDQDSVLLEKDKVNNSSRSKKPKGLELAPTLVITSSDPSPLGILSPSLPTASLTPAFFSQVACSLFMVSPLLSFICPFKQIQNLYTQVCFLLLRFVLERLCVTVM
# Method in brief: as §1
# ETV2 = molecular target: T4, ETV2 (Homo sapiens, UniProt O00321 1-342)
# T4 sequence: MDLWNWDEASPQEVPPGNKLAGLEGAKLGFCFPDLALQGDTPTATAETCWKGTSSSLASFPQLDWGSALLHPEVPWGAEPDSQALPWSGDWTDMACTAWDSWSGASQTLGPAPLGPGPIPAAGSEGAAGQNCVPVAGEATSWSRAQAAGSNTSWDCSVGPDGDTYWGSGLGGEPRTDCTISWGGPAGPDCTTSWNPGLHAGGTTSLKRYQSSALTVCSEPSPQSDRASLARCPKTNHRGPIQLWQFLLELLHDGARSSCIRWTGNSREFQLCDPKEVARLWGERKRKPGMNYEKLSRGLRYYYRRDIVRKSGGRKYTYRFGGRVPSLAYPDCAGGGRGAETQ
# Method in brief: as §1
# ELF3 = molecular target: T5, ELF3 (Homo sapiens, UniProt P78545 1-371)
# T5 sequence: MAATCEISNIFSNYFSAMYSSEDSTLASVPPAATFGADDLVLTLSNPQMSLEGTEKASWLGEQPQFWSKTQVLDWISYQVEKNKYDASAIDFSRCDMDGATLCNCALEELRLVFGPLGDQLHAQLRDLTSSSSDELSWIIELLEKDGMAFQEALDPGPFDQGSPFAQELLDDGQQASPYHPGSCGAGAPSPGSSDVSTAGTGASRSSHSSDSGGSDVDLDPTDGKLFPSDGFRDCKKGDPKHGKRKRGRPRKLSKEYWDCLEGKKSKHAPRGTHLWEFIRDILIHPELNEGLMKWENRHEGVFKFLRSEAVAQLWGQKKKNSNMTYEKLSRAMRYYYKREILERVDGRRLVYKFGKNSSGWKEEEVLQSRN
# Method in brief: as §1
# ETV1 = ETV1 (Homo sapiens, UniProt P50549 1-477)
# Method in brief: as §1
# Sequence of ETV1 (P50549 whole entry): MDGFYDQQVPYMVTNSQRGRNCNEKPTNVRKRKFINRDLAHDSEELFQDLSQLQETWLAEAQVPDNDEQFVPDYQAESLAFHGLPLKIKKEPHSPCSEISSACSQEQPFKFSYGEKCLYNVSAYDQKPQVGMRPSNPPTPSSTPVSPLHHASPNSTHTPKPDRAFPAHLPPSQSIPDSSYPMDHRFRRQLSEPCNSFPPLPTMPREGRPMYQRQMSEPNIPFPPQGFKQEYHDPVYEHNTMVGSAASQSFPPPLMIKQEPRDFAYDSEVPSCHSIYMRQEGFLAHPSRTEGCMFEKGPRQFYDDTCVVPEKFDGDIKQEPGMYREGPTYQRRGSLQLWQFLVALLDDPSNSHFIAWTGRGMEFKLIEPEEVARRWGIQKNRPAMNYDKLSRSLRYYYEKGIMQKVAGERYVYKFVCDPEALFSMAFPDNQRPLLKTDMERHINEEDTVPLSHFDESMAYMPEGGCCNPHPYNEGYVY
# Sequence of ELF4 (Q99607 whole entry): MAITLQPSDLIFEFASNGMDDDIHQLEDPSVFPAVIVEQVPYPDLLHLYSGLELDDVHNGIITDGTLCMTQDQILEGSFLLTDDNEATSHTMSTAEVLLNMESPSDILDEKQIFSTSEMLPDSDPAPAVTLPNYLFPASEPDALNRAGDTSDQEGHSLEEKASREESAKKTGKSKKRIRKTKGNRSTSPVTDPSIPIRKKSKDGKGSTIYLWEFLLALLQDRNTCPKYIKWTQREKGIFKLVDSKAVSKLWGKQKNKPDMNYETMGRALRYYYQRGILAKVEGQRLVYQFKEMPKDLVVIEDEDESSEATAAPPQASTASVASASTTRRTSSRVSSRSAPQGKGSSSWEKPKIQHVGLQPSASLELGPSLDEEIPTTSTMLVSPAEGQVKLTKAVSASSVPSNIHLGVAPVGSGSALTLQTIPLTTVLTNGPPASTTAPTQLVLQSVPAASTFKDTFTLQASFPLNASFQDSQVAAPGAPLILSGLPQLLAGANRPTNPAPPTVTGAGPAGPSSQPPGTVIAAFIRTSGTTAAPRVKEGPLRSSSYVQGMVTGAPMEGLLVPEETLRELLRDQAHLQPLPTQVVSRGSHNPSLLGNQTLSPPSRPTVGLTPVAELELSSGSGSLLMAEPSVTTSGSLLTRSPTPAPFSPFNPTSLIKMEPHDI
# Sequence of ETV5 (P41161 whole entry): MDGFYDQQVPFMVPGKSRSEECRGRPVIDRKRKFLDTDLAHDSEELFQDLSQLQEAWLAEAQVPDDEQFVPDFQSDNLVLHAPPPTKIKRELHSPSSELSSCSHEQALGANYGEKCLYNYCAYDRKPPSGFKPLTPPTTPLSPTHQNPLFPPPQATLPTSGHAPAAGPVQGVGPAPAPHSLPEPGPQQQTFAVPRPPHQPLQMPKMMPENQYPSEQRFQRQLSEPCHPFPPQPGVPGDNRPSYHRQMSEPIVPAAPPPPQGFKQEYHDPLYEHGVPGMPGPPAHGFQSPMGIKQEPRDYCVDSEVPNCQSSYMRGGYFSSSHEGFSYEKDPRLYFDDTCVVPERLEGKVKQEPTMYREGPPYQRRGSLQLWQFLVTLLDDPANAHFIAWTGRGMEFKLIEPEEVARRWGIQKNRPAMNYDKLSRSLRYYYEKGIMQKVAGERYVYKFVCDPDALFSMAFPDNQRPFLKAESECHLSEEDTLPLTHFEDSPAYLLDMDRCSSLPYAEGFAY
Sequence,binding signal (FEV),binding signal (ETV5),binding signal (SPIC),binding signal (ELF4),binding signal (ELK4),binding signal (ETV2),binding signal (ELF3),binding signal (ETV1)
ACCAAC,"1.19 fold enrichment (6-mer frequency, TF over GST control)","1.22 fold enrichment (6-mer frequency, TF over GST control)","1.1 fold enrichment (6-mer frequency, TF over GST control)","1.25 fold enrichment (6-mer frequency, TF over GST control)","1.31 fold enrichment (6-mer frequency, TF over GST control)","1.25 fold enrichment (6-mer frequency, TF over GST control)","1.2 fold enrichment (6-mer frequency, TF over GST control)","1.16 fold enrichment (6-mer frequency, TF over GST control)"
ACATCA,"1.17 fold enrichment (6-mer frequency, TF over GST control)","1.17 fold enrichment (6-mer frequency, TF over GST control)","1.13 fold enrichment (6-mer frequency, TF over GST control)","1.19 fold enrichment (6-mer frequency, TF over GST control)","1.14 fold enrichment (6-mer frequency, TF over GST control)","1.22 fold enrichment (6-mer frequency, TF over GST control)","1.15 fold enrichment (6-mer frequency, TF over GST control)","1.15 fold enrichment (6-mer frequency, TF over GST control)"
GTCCCT,"1.28 fold enrichment (6-mer frequency, TF over GST control)","1.18 fold enrichment (6-mer frequency, TF over GST control)","1.29 fold enrichment (6-mer frequency, TF over GST control)","1.31 fold enrichment (6-mer frequency, TF over GST control)","1.27 fold enrichment (6-mer frequency, TF over GST control)","1.22 fold enrichment (6-mer frequency, TF over GST control)","1.23 fold enrichment (6-mer frequency, TF over GST control)","1.26 fold enrichment (6-mer frequency, TF over GST control)"
ACTGCA,"1.18 fold enrichment (6-mer frequency, TF over GST control)","1.2 fold enrichment (6-mer frequency, TF over GST control)","1.34 fold enrichment (6-mer frequency, TF over GST control)","1.09 fold enrichment (6-mer frequency, TF over GST control)","1.25 fold enrichment (6-mer frequency, TF over GST control)","1 fold enrichment (6-mer frequency, TF over GST control)","1.08 fold enrichment (6-mer frequency, TF over GST control)","1.01 fold enrichment (6-mer frequency, TF over GST control)"
CACATA,"1.1 fold enrichment (6-mer frequency, TF over GST control)","1.1 fold enrichment (6-mer frequency, TF over GST control)","1.07 fold enrichment (6-mer frequency, TF over GST control)","1.1 fold enrichment (6-mer frequency, TF over GST control)","1.07 fold enrichment (6-mer frequency, TF over GST control)","1.18 fold enrichment (6-mer frequency, TF over GST control)","1.11 fold enrichment (6-mer frequency, TF over GST control)","1.05 fold enrichment (6-mer frequency, TF over GST control)"
ACAACA,"1.2 fold enrichment (6-mer frequency, TF over GST control)","1.16 fold enrichment (6-mer frequency, TF over GST control)","1.13 fold enrichment (6-mer frequency, TF over GST control)","1.19 fold enrichment (6-mer frequency, TF over GST control)","1.14 fold enrichment (6-mer frequency, TF over GST control)","1.28 fold enrichment (6-mer frequency, TF over GST control)","1.32 fold enrichment (6-mer frequency, TF over GST control)","1.23 fold enrichment (6-mer frequency, TF over GST control)"
CGTACC,"1.19 fold enrichment (6-mer frequency, TF over GST control)","1.17 fold enrichment (6-mer frequency, TF over GST control)","1.14 fold enrichment (6-mer frequency, TF over GST control)","1.17 fold enrichment (6-mer frequency, TF over GST control)","1.18 fold enrichment (6-mer frequency, TF over GST control)","1.15 fold enrichment (6-mer frequency, TF over GST control)","1.25 fold enrichment (6-mer frequency, TF over GST control)","1.26 fold enrichment (6-mer frequency, TF over GST control)"
CAACAC,"1.11 fold enrichment (6-mer frequency, TF over GST control)","1.07 fold enrichment (6-mer frequency, TF over GST control)","1.08 fold enrichment (6-mer frequency, TF over GST control)","1.14 fold enrichment (6-mer frequency, TF over GST control)","1.2 fold enrichment (6-mer frequency, TF over GST control)","1.08 fold enrichment (6-mer frequency, TF over GST control)","1.09 fold enrichment (6-mer frequency, TF over GST control)","1.11 fold enrichment (6-mer frequency, TF over GST control)"
CCTGCC,"1.33 fold enrichment (6-mer frequency, TF over GST control)","1.34 fold enrichment (6-mer frequency, TF over GST control)","1.28 fold enrichment (6-mer frequency, TF over GST control)","1.28 fold enrichment (6-mer frequency, TF over GST control)","1.14 fold enrichment (6-mer frequency, TF over GST control)","1.26 fold enrichment (6-mer frequency, TF over GST control)","1.27 fold enrichment (6-mer frequency, TF over GST control)","1.26 fold enrichment (6-mer frequency, TF over GST control)"
TGAACC,"1.12 fold enrichment (6-mer frequency, TF over GST control)","1.21 fold enrichment (6-mer frequency, TF over GST control)","1.1 fold enrichment (6-mer frequency, TF over GST control)","1.15 fold enrichment (6-mer frequency, TF over GST control)","1.19 fold enrichment (6-mer frequency, TF over GST control)","1.01 fold enrichment (6-mer frequency, TF over GST control)","1.12 fold enrichment (6-mer frequency, TF over GST control)","1.2 fold enrichment (6-mer frequency, TF over GST control)"
TGGTGT,"1.14 fold enrichment (6-mer frequency, TF over GST control)","1.26 fold enrichment (6-mer frequency, TF over GST control)","1.09 fold enrichment (6-mer frequency, TF over GST control)","1.34 fold enrichment (6-mer frequency, TF over GST control)","1.31 fold enrichment (6-mer frequency, TF over GST control)","1.45 fold enrichment (6-mer frequency, TF over GST control)","1.25 fold enrichment (6-mer frequency, TF over GST control)","1.2 fold enrichment (6-mer frequency, TF over GST control)"
TGCCAC,"1.32 fold enrichment (6-mer frequency, TF over GST control)","1.14 fold enrichment (6-mer frequency, TF over GST control)","1.19 fold enrichment (6-mer frequency, TF over GST control)","1.26 fold enrichment (6-mer frequency, TF over GST control)","1.42 fold enrichment (6-mer frequency, TF over GST control)","1.14 fold enrichment (6-mer frequency, TF over GST control)","1.44 fold enrichment (6-mer frequency, TF over GST control)","1.26 fold enrichment (6-mer frequency, TF over GST control)"

# From PMC7862700, “An all-to-all approach to the identification of sequence-specific readers for epigenetic DNA modifications on cytosine”
